{
  "source": "PubChem BioAssay (NCATS)",
  "note": "Records with an inconclusive call do not appear. A call without a number means that no potency is given here. The source made the active and inactive calls. Calls come from the whole dose curve; as a rule, active = well fitted inhibition curve with a large enough effect; inconclusive = small, poorly fitted or top-dose-only effect; inactive = flat fitted curve, though single readings scatter.",
  "data": [
    {"test": "P-glycoprotein substrates identified in KB-8-5-11 adenocarcinoma cell line, qHTS therapeutic library screen (AID 1346987); note: nearly all actives have a fitted effect of over 65% in size", "settings": "KB-8-5-11 (P-gp overexpressing) viability, CellTiter-Glo, 72 h; series mostly up to 44.5 µM", "method_in_brief": "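P-gp-mediated resistance screen: KB-8-5-11 cells treated 72 h with compounds in dose-response. CellTiter-Glo viability.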", "values": [
      {"compound": "O=C(Nc1ccc(O)cc1)c1ccccc1O", "Potency": "inactive"},
      {"compound": "Cc1ncc(C[n+]2csc(CCOP(=O)(O)O)c2C)c(N)n1", "Potency": "inactive"},
      {"compound": "FC(F)(F)C(F)(F)C(F)(F)C(F)(F)C(F)(F)F", "Potency": "inactive"},
      {"compound": "CC(C)[C@@H](N)C(=O)O", "Potency": "inactive"},
      {"compound": "CCCC1C(=O)N2C(N(C)C)=Nc3ccc(C)cc3N2C1=O", "note": "(stereo not given)", "Potency": "inactive"},
      {"compound": "CCCC(CCC)C(=O)OC1C[C@H]2CC[C@@H](C1)[N+]2(C)C", "note": "(stereo not given in full)", "Potency": "inactive"},
      {"compound": "C[N+]1(C)[C@@H]2CC(OC(=O)C(O)(c3cccs3)c3cccs3)C[C@H]1[C@@H]1O[C@@H]12", "note": "(stereo not given in full)", "Potency": "inactive"},
      {"compound": "O=C(O)CCCC/C=C(\\c1ccccc1)c1cccnc1", "Potency": "inactive"},
      {"compound": "C=CC1=C(C(=O)O)N2C(=O)[C@@H](NC(=O)/C(=N\\O)c3csc(N)n3)[C@H]2SC1", "note": "(stereo in doubt)", "Potency": "inactive"},
      {"compound": "O=[n+]1ccn([O-])c2ccccc21", "Potency": "inactive"},
      {"compound": "O=C(O)CC/C=C\\CC[C@@H]1[C@@H](N2CCCCC2)[C@@H](O)C[C@@H]1OCc1ccc(-c2ccccc2)cc1", "Potency": "inactive"},
      {"compound": "O=P(O)(O)OP(=O)(O)O", "Potency": "inactive"},
      {"compound": "O=P(O)(O)OP(=O)(O)OP(=O)(O)O", "Potency": "inactive"},
      {"compound": "CC(=O)Nc1ccc(OC(C)=O)cc1", "Potency": "inactive"},
      {"compound": "O=C1[O][Bi][O]c2ccccc21", "Potency": "inactive"},
      {"compound": "C=CC(C)(O)CC/C=C(\\C)CCC=C(C)C", "note": "(stereo not given)", "Potency": "inactive"},
      {"compound": "COc1ccc(-c2noc(CC(=O)O)c2-c2ccc(OC)cc2)cc1", "Potency": "inactive"},
      {"compound": "CC(C)CCCC(C)NC(C)C", "note": "(stereo not given)", "Potency": "inactive"},
      {"compound": "c1ccc2ccccc2c1", "Potency": "inactive"},
      {"compound": "C[C@H](O)CN(C)C", "Potency": "inactive"},
      {"compound": "NC(=O)OCC(O)COc1ccc(Cl)cc1", "note": "(stereo not given)", "Potency": "inactive"},
      {"compound": "N=C(N)n1cccn1", "Potency": "inactive"},
      {"compound": "O=C(O)C1=C(CSc2nnnn2CS(=O)(=O)O)CS[C@@H]2[C@H](NC(=O)[C@H](O)c3ccccc3)C(=O)N12", "Potency": "inactive"},
      {"compound": "CC[C@H](C)[C@@H]1NC(=O)[C@H](Cc2ccc(O)cc2)NC(=O)[C@@H](N)CSSC[C@@H](C(=O)N2CCC[C@H]2C(=O)N[C@@H](CC(C)C)C(=O)NCC(N)=O)NC(=O)[C@H](CC(N)=O)NC(=O)[C@H](CCC(N)=O)NC1=O", "Potency": "inactive"},
      {"compound": "O=c1[nH]c(=O)n([C@H]2C[C@H](O)[C@@H](CO)O2)cc1/C=C/Br", "Potency": "inactive"}
    ]}
  ]
}
